From PubChem BioAssay (NCI)
The panel holds about 83,000 compounds, 20% with a hit somewhere; the sample as a whole holds those more often.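 Single-concentration screen, 48 h exposure, 96-well plates. Endpoint: percent growth. Below 10 = active.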 Unmarked numbers belong to inactive results. The source made the active and inactive calls.

System: OVCAR-8 ovarian
Assay: NCI-60 one-dose screen, 48 h (100 = growth as untreated, 0 = no growth, -100 = all killed)
Details: 10 µM unless noted
Experimental: Growth inhibition of the OVCAR-8 human tumor cell line is measured as a screen for anti-cancer activity. Cells are grown in 96 well plates and exposed to the test compound for 48 hours. Compounds are tested at a single concentration, which is 10^-5 M for most compounds. The reported endpoint is percent growth (GI% or GIPRCNT), where numbers from 0 - 100% represent growth inhibition, and numbers from -100% - 0 represent cell death. For example, a value of 40 represents 60% growth inhibition. A value of 0 means no net growth occurred over the course of the experiment. A value of -40 indicates 40% of cells at the beginning of the experiment died by the end of the experiment. A value of -100 means all cells are dead at the end of the experiment.
NCI-60 Human Tumor Cell Lines Screen was performed using the standard one-dose NCI protocol, which is described in more detail at https://dtp.cancer.gov/discovery_development/nci-60/default.htm.
Compounds with GIPRCNT values below 10 were considered active. Activity score was based on GIPRCNT using the following formula: […]
Score is 0 for GIPRCNT values of 100 or above, 50 for GIPRCNT values of 0, and 100 for GIPRCNT values of -100.

SMILES | growth
COc1ccc(-c2nnc(N3CCN(C(=O)CN4CCN(c5ccc(OC)cc5)CC4)CC3)nc2-c2ccc(OC)cc2)cc1 | -54.9% (active)
C#C[C@@]1(O)[C@@H](CO)O[C@@H](n2cc(-c3ccco3)c3c(N)ncnc32)[C@@H]1O | 65.9%
COc1ccc(Nc2nc(SCC(C)C)nc(-c3ccc(F)cc3)c2C#N)cc1 | 89.4%
NS(=O)(=O)c1ccc(-n2ncc(NC(=O)Nc3ccc(S(=O)(=O)Nc4nccs4)cc3)c2-c2ccccc2)cc1 | 102%
C#C[C@@]1(O)[C@@H](CO)O[C@@H](n2cc(Cl)c3c(N)ccnc32)[C@@H]1O | 26.9%
CC1CCCN(CCCCCOc2ccc3oc4ccccc4c(=O)c3c2)C1 (stereo not given) | 77.5%
COc1ccc2nc(-c3ccc(OC)c(OC)c3)cc(-c3nnc(SCC(=O)Nc4ccc(C(C)=O)cc4)o3)c2c1 | 102%
CCCCCCCCCCCCCC1=NCC[N+]1(CCO)Cc1ccccc1 (stereo not given) | -83% (active)
C=C1C(=O)O[C@H]2[C@H]1CC/C(COC(=O)CCCCCCC(=O)OC/C1=C/CC[C@@]3(C)O[C@H]3[C@H]3OC(=O)C(=C)[C@@H]3CC1)=C\CC[C@@]1(C)O[C@@H]21 | -18.7% (active)
NC[C@@H]1CCN(c2cc3c(cc2F)c(=O)n(N)c(=O)n3Cc2ccc(-c3ccccc3)cc2)C1 | 96.3%
Cc1nn(-c2ccc(-c3ccc(OC(F)(F)F)cc3)cc2)c2nc(-c3ccccc3)nc(N)c12 | 93%
COc1ccc(-c2cc(C(=O)N3N=C(c4ccc(N)cc4)CC3c3ccc(OC)cc3)c3cc(OC)ccc3n2)cc1 (stereo not given) | 22.1%
CCOC(=O)C1=C(C)n2nc(CC#N)c(C#N)c2NC1c1ccc(Cl)cc1 (stereo not given) | 108%
COc1ccc(-c2nc(C#N)c(NCC(c3ccc(Cl)cc3)N3CCCCC3)o2)cc1 (stereo not given) | 101%
CCCCCCN1C(=O)CN=C1Nc1ccc2cc3ccc(NC4=NCC(=O)N4CCCCCC)cc3nc2c1 | 73.9%
C#C[C@@]1(O)[C@@H](CO)O[C@@H](n2cc(Br)c3c(N)ncnc32)[C@@H]1O | -0.359% (active)
Nc1c(C(=O)Nc2ccccn2)sc2nc3c(cc12)CCCCC3 | 19.1%
COc1ccc(-c2cc(-c3nnc(SCC(=O)Nc4ccc(/C(C)=N\O)cc4)o3)c3ccccc3n2)cc1 | 105%
C#CC[C@@H]1C[C@]2(C)[C@H]3CC[C@@H]4[C@H]5[C@H](C(=C)C)CC[C@]5(C(=O)O)CC[C@@]4(C)[C@]3(C)CC[C@H]2C(C)(C)[C@H]1O | 45.8%
CNc1cccc2c1C(=O)c1cccc(N)c1C2=O | 64.5%

SMILES | growth
NS(=O)(=O)c1ccc(-n2nc(-c3ccccc3)ccc2=O)cc1 | 101%
CN(C)CCCn1c2c(c3cc(-c4ccco4)ccc3c1=O)C(=O)c1ccccc1-2 | 48%
COC1=CC=CC2(OC)C3(O)CCCc4cccc(c43)N3C(=O)COC132 (stereo not given) | 99.2%
N#Cc1c(-c2ccc(F)cc2)c(C#N)c2c(C#N)c(N)nn2c1N | 103%
CC(C)C1=C[C@@]23CC[C@H]4[C@](C)(COCCC#N)CCC[C@]4(C)[C@H]2C[C@@H]1[C@@H]1[C@H]3[C@@H](OCCC#N)CC[C@@H]1OCCC#N | 34.4%
Nc1cc(N)c(S(=O)(=O)O)cc1N=Nc1cc([N+](=O)[O-])ccc1O | 99.5%
Nn1c(SCC(=O)Nc2ccc(Cl)cc2)nnc1-c1cc(F)c(Cl)cc1Cl | 89.9%
CN1CCN(C(=O)[C@@]2(C)CC[C@]3(C)CC[C@]4(C)C(=CC[C@@H]5[C@@]6(C)CC[C@H](OC(=O)c7cccnc7)C(C)(C)[C@@H]6CC[C@]54C)[C@@H]3C2)CC1 | 60.2%
COc1ccc(/C=C/C(=O)C(CC2CCC2)C(=O)/C=C/c2ccc(OC)c(OC)c2)cc1OC | 3.28% (active)
CCCCn1c(=O)c(/C=C/C(=O)/C=C/c2cc3ccccc3n(CCCC)c2=O)cc2ccccc21 | -0.92% (active)
O=C(CCc1nnc2sc(OCc3ccccc3)nn12)c1nc2ccc([N+](=O)[O-])cc2[nH]1 | 94.7%
COc1ccc(C2C(c3ccccc3)C(=O)N2c2cc(OC)c(OC)c(OC)c2)cc1I (stereo not given) | 16.7%
C=C(C)[C@@H]1CC[C@]2(C(=O)N=C=S)CC[C@]3(C)[C@H](CC[C@@H]4[C@@]5(C)CCC(=O)C(C)(C)[C@@H]5CC[C@]43C)[C@@H]12 | 24.3%
COc1ccc(-c2[nH]c3ccccc3c2C=C(C#N)C#N)cc1 | 19.4%
COc1ccc2nc(-c3ccc(Cl)cc3)cc(C(=O)N3N=C(c4ccc(N)cc4)CC3c3ccccc3)c2c1 (stereo not given) | 54%
O=C1Nc2ccc(Cl)cc2/C1=N/c1nc(-c2ccc(F)cc2)cs1 | 45.3%
N#Cc1ccc(N2Cc3cc(Cl)ccc3OC3=C2C(=O)N(Cc2ccc(F)cc2)C3=O)cc1 | -26.9% (active)
COc1cc(-c2cn(-c3ccc(Cl)c(Cl)c3)c(=O)[nH]2)cc(OC)c1OC | 95.1%
CCOC(=O)c1cnn(-c2nc(-c3ccc(F)cc3)c(C#N)c(N3CCOCC3)n2)c1N | 100%
O=C(CCc1nnco1)c1nc2ccc([N+](=O)[O-])cc2[nH]1 | 105%
